These results are taken from PubChem BioAssay AID449762 (Southern Research Specialized Biocontainment Screening …, 2010).

In all, about 330,000 compounds went through this assay and about 1,900 (0.58%) were called active. Another 4% or so got no clear call; they are omitted. Only a sample is shown. Potency and affinity values are given separately. Values without a mark were called inactive. Rule as the data show it: inconclusive = inhibition above about 70% without an active follow-up result; inactive = below that.

The experiment is described as follows: M. tuberculosis growth inhibition, HTS (AID 449762).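 Also: bacterial growth assessed after seven days of incubation.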 Particulars: M. tuberculosis H37Rv growth inhibition, 7H9 media; at 25 µM; active compounds read high.
On to `COc1ccc(CCN2C(=O)CSC2c2ccc(F)cc2)cc1` (centres undefined), for which the inhibition (commonly the drop in the measured response relative to a control, in per cent) is -7.99%. Take `Cc1ccc(S(=O)(=O)N(C)c2ccc(C(=O)Nc3ccccn3)cc2)cc1`: the inhibition was 27.5%. For the compound `COc1ccc(-c2sc3ccc(N4CCOCC4)cc3c2-c2ccc(OC)c(F)c2)cc1`, the inhibition is -0.65%.

Take `Cc1nc(SCc2nc3ccccc3[nH]2)c2oc3cc(Br)ccc3c2n1`: the inhibition is 0.43%. In the case of `Cc1cc(NC(=O)Cn2ccsc2=N)c([N+](=O)[O-])cc1C`, the inhibition is -4.45%. Then `N=c1sccn1CC(=O)Nc1ccc(Cl)cc1[N+](=O)[O-]`, with -3.88%; and `CC(C)C(=O)N1CCC2(CC1)Oc1ccc(Cl)cc1C(=O)C21CC(c2cccnc2)=NO1` (centres undefined), with 1.87%. For `CC(Oc1ccccc1)C(=O)N1CCC2(CC1)Oc1ccc(Cl)cc1C(=O)C21CC(c2ccccc2)=NO1` (centres undefined), the inhibition is 23.6%.

In the case of `CN1/C(=C\C(=O)c2cccnc2)C(C)(C)c2ccccc21`, the inhibition is 14.2%. On to `CN1/C(=C\C(=O)c2ccco2)C(C)(C)c2ccccc21`, for which the inhibition was 1.21%. In the case of `CCC(C)[C@H](NC(=O)Nc1ccc(S(N)(=O)=O)cc1)C(=O)OC` (some centres undefined), the inhibition is 1.32%. Consider `O=C(CCl)Nc1ccc(S(=O)(=O)NC2=NCCCCC2)cc1`, for which the inhibition was 47.6%. Consider `Cc1cc(NC(=O)/C=C/c2ccccc2)no1`, for which the inhibition is 11.4%. Regarding `COC(=O)c1cc(/C=C/c2ccccc2)[nH]n1`, the inhibition was 37.7%. For `O=C(c1ccc(C(F)(F)F)cc1)N1CCC(=O)N(C(COCc2ccc(Cl)cc2)Cc2ccccc2)CC1` (centres undefined), the inhibition is -0.74%. Turning to `CCSc1nc2ccccc2n1CC(N)=O`, the inhibition was -10.4%. With `CC(C)(C(=O)O)c1ccc([C@H](O)CCCN2CCC(C(O)(c3ccccc3)c3ccccc3)CC2)cc1`, the inhibition is 6.89%. `CC(C)(C(=O)O)c1ccc(C(O)CCCN2CCC(C(O)(c3ccccc3)c3ccccc3)CC2)cc1` (centres undefined): the inhibition was 6.01%. Regarding `Cc1ccc2cc(CCNC(=O)c3ccc4c(c3)OCO4)c(=O)[nH]c2c1C`, the inhibition was -3.26%.

As to `Cn1ccc(NC(=O)CCl)n1`, the inhibition is 57.5%.

As to `Cn1c(=O)n(C)c2cc(NC(=O)CCl)ccc21`, the inhibition is 64.7%. Regarding `CSc1ccc(CCNS(=O)(=O)c2c(C)[nH]c(C)c2C(=O)N2CCCCC2)cc1`, the inhibition is -2.39%. Consider `Cc1ccc(NC(=O)C2CCC(CNC(=O)[C@@H]3Cc4ccccc4CN3)CC2)c(C)c1` (some centres undefined), for which the inhibition is 7.99%. Then `Cn1c(O)c(/C=N/N2CCCCC2)c(=O)[nH]c1=O`, with -3.56%; and `C=CCSC1=C(C#N)C(c2ccccc2C)CC(=O)N1` (centres undefined), with 1.95%; and `COc1c[nH]n(-c2ccccc2)c(=O)c1=O`, with 2%. Then `COc1cc2[nH]c(=O)n(C3CCCCC3)c(=O)c2cc1OC`, with -2.86%; and `COc1ccc([C@H]2CC(=O)C=C(c3ccc4[nH]ccc4c3)C2)cc1OC`, with 55.7%. As for `O=C1C=C(c2ccc3ccccc3c2)C[C@@H](c2ccc(Cl)cc2)C1`, the inhibition was 19.3%.

Regarding `O=C(Nc1ccc(F)c(F)c1)C1CCN(S(=O)(=O)c2cccc3nonc23)CC1`, the inhibition is -5.72%. With `Cn1nc(C(=O)Nc2cc(Cl)ccc2N2CCCC2)c2ccccc2c1=O`, the inhibition is 1.5%.

With `CC(=O)Nc1ccc(NC(=O)COc2ccc3c(c2)CCC3)cc1`, the inhibition was 1.68%.

As to `Cc1cccnc1NC(=O)COc1ccc2c(c1)CCC2`, the inhibition is 54.8%. As for `O=C(c1ccc2snnc2c1)N1CCCCC1`, the inhibition was -3.95%.

As for `CCc1nnc(NC(=O)C2CC(=O)N(c3ccc(C)cc3)C2)s1` (centres undefined), the inhibition was 11.9%. As to `Cc1ccc(N2CC(C(=O)Nc3nccs3)CC2=O)cc1Cl` (centres undefined), the inhibition was 10.9%.

Consider `COC(=O)/C(C#N)=C/c1c(-c2ccccc2)nc2n1CCS2`, for which the inhibition is -12.2%. As to `CCNc1nc(NC(C)C)nc(NS(=O)(=O)c2ccc(N)cc2)n1`, the inhibition was -9.39%. Then `O=C(N/N=C/C=C/c1ccccc1)c1cccnc1`, with -0.94%; and `CC(/C=C/c1ccco1)=N\NC(=O)c1cccnc1`, with -3.96%; and `CC(C)N1CSC(=S)N(Cc2ccccc2)C1`, with 64.3%.

For the compound `S=C1NCN(Cc2ccco2)CN1Cc1ccco1`, the inhibition is 7.57%. Take `COCCN1CSC(=S)N(Cc2ccco2)C1`: the inhibition was 66.9%. As for `CC(C)(C)N1CSC(=S)N(Cc2ccccc2)C1`, the inhibition is 65%. The value for `O=C(CCN1C(=O)c2ccccc2C1=O)Nc1ccc(F)cc1` was -6.8%; that for `CN(C)CCCN(C(=O)c1nc2ccccc2s1)c1nc2ccc(F)cc2s1` was -11.9%; that for `CN(C)CCCN(C(=O)c1cc(-c2cccs2)nc2ccccc12)c1nc2c(F)cccc2s1` was 49.4%. `C[C@H](CO)N1C[C@H](C)[C@@H](CN(C)C(=O)NC2CCCCC2)Oc2ccc(NC(=O)Cn3cnnn3)cc2C1=O`: the inhibition was 4.07%. Consider `Cc1c(C)c(C)c(CN2CCCC2)c(C)c1C`, for which the inhibition is 2.65%. On to `CNC(=O)c1ccc(NC(=O)CCc2c(C)noc2C)cc1`, for which the inhibition was -12.4%.

As to `CC[C@@]12C(=O)N(c3cccc(F)c3)C(=O)N1[C@H](c1ccc(F)cc1)[C@@H]1C(=O)N(C3CCCCC3)C(=O)[C@@H]12`, the inhibition was 0.17%. On to `CC(=O)Nc1ccc(N2C(C(C)=O)=NN(c3ccccc3)C2c2cccs2)cc1` (centres undefined), for which the inhibition is 1.3%.

Regarding `CC(=O)C1=NN(c2ccccc2)C(c2cccs2)N1c1ccccc1` (centres undefined), the inhibition was -3.16%. In the case of `CC(=O)OCC1=C(C(=O)O)N2C(=O)C(NC(=O)C(C)Cn3cc(Cl)cn3)C2SC1` (centres undefined), the inhibition was -1.4%. The value for `CCCSc1nsc(SCCC)c1C#N` was -0.55%; that for `CN(Cc1ccccc1)C(=O)Cn1c(=O)oc2cc(S(=O)(=O)N3CCCC3)ccc21` was -1.71%; that for `COc1cc(C2C(C(=O)C(C)(C)C)=C(O)C(=O)N2Cc2ccccc2)ccc1O` (centres undefined) was 1.41%.

On to `Cc1ccc(NC(=O)c2oc3ccc(S(=O)(=O)N4CCOCC4)cc3c2C)cc1C`, for which the inhibition was -7.43%. With `COc1cccc(NC(=O)c2oc3ccc(S(=O)(=O)N4CCOCC4)cc3c2C)c1`, the inhibition was 58%. Consider `O=C(O/N=C1/CCCc2occc21)c1ccccc1`, for which the inhibition was 6.31%. Regarding `CCCn1c(S(=O)(=O)O)nc2ccccc21`, the inhibition is 5.54%.

Turning to `COc1cc2c(cc1OC)C(C)N(S(=O)(=O)c1cccs1)CC2` (centres undefined), the inhibition was -12.1%.

In the case of `O=C(NC1CCCC1)C(c1ccncc1)N(CCCN1CCOCC1)C(=O)c1ccc(-c2ccccc2)[nH]1` (centres undefined), the inhibition is 3.89%. The value for `O=C(NC1CCCCC1)C(c1ccc(F)cc1)N(CCN1CCOCC1)C(=O)c1ccc(-c2ccccc2)[nH]1` (centres undefined) was 42.3%. Regarding `CCC(COC(=O)Nc1ccccc1)NC(=O)OC(C)C` (centres undefined), the inhibition is -6.07%. Regarding `COc1cccc(Cn2cnc3c(NS(=O)(=O)c4cc(Cl)ccc4Cl)c(C)c(C)cc32)c1`, the inhibition is 0.44%.

On to `NS(=O)(=O)c1ccc(Nc2nc(-c3ccc4ccccc4c3)cs2)cc1`, for which the inhibition is 1.78%.

As for `Oc1ccc(Nc2nc(-c3ccc(O)cc3)cs2)cc1`, the inhibition is 4.52%. Consider `CSc1ccccc1NC(=O)Cn1nnc(-c2ccc(S(C)(=O)=O)cc2)n1`, for which the inhibition was -2.14%.

As to `NC(=O)C1CCN(Cc2nc(-c3ccccc3)no2)CC1`, the inhibition is -14.2%. On to `O=c1c2ccccc2cnn1Cc1n[nH]c(=S)n1-c1ccc(F)cc1`, for which the inhibition is 4.78%. The value for `CCOC(=O)N/N=C(\C)c1ccc(C)o1` was -1.85%; that for `CCOC(=O)N/N=C\c1ccc([N+](=O)[O-])o1` was -1.58%. With `CC(C)NC(=O)N(O)C1N(Cc2ccc3c(c2)OCO3)C(=S)SC1(C)C` (centres undefined), the inhibition was 3.94%. `CCCc1cc(C(=O)OC)c(NC(=O)CCCC(=O)O)s1`: the inhibition is 0.02%.

As for `Cc1nn(CC(=O)NCCCc2ccccc2)c(=O)c2cc3occc3n12`, the inhibition was 3.16%. In the case of `COc1cccc(NC(=O)CN(C)C(=O)CNC(=O)c2ccc(Oc3ccccc3)cc2)c1`, the inhibition is 7.98%. Regarding `Cc1c(Cl)cccc1NC(=S)N1CCN(C(=O)c2ccco2)CC1`, the inhibition is -0.43%. Then `COc1ccc(N2C(=O)C(F)(F)C2c2ccc(C)cc2)cc1OC` (centres undefined), with 60.7%.

`Cc1ccc(N2C(=O)C(CN(C)C)C2c2ccccc2)cc1` (centres undefined): the inhibition was -6.05%.

With `CC1=NN(C(=O)c2c(Br)c(C)nn2C)C(O)(C(F)(F)F)C1` (centres undefined), the inhibition is 0.52%. On to `C#CCSc1nc2ccccc2n1C(=O)c1ccc(S(=O)(=O)N2CCCCC2)cc1`, for which the inhibition is -2.86%.

As to `COC(=O)C1=C(c2ccc(S(C)(=O)=O)cc2)C[C@@H]2CC[C@H]1N2C(=O)N1CCCCC1`, the inhibition was 3.7%. Take `Cc1c(C(=O)NCc2ccccn2)oc2c(Cl)cccc12`: the inhibition is -3.71%. Then `Cc1c(Cl)cccc1NC(=O)NCc1ccccn1`, with -11.4%. As for `CCC1CCCCN1CCCNC(=O)Cn1nc(C)n2nc(-c3ccccc3)cc2c1=O` (centres undefined), the inhibition was 1.58%.

On to `CCSc1nnc(CCNS(=O)(=O)c2ccc(C(C)=O)cc2)n1C`, for which the inhibition is 0.26%. Take `S=C(Nc1cc(Cl)cc(Cl)c1)N1CCCC1`: the inhibition was 0.04%. Regarding `Cc1cc2c(ncn2Cc2ccccc2)c(N)c1C`, the inhibition was 2.7%. The value for `CCCn1cnc2c(N)c(C)c(C)cc21` was -11.4%; that for `O=C(NNC(=O)C1CCN(c2ncccn2)CC1)c1ccc(F)cc1` was 0.94%; that for `CC(=O)OC1N=C(c2ccccc2Cl)c2cc(Br)ccc2N(C)C1=O` (centres undefined) was -6.48%.

As for `N#C/C(=C/c1ccc(N2CCCCC2)o1)C(=O)NCCc1c[nH]c2ccccc12`, the inhibition is -3.85%.

Turning to `N#C/C(=C/c1ccc(Br)s1)C(=O)NCCc1c[nH]c2ccccc12`, the inhibition was 3.76%.
